Test results from the supplement of paper PMC11732987, “Enantioselective OTUD7B fragment discovery through chemoproteomics screening and high-throughput optimisation” (Communications Chemistry, 2025).

What was measured:
Assay in all cases: log2 ratio of Biotin-Ahx-Ub-VS probe labelling (fragment/DMSO); higher = less target engagement (more negative = stronger competition), active = hit call of the paper (q ≤ 0.05, log2 ratio ≤ -1)
Conditions in all cases: compound concentration: 200 uM; treatment time: 3 h
[1] = target: T1, USP19 (UniProt O94966)
T1 sequence (whole entry): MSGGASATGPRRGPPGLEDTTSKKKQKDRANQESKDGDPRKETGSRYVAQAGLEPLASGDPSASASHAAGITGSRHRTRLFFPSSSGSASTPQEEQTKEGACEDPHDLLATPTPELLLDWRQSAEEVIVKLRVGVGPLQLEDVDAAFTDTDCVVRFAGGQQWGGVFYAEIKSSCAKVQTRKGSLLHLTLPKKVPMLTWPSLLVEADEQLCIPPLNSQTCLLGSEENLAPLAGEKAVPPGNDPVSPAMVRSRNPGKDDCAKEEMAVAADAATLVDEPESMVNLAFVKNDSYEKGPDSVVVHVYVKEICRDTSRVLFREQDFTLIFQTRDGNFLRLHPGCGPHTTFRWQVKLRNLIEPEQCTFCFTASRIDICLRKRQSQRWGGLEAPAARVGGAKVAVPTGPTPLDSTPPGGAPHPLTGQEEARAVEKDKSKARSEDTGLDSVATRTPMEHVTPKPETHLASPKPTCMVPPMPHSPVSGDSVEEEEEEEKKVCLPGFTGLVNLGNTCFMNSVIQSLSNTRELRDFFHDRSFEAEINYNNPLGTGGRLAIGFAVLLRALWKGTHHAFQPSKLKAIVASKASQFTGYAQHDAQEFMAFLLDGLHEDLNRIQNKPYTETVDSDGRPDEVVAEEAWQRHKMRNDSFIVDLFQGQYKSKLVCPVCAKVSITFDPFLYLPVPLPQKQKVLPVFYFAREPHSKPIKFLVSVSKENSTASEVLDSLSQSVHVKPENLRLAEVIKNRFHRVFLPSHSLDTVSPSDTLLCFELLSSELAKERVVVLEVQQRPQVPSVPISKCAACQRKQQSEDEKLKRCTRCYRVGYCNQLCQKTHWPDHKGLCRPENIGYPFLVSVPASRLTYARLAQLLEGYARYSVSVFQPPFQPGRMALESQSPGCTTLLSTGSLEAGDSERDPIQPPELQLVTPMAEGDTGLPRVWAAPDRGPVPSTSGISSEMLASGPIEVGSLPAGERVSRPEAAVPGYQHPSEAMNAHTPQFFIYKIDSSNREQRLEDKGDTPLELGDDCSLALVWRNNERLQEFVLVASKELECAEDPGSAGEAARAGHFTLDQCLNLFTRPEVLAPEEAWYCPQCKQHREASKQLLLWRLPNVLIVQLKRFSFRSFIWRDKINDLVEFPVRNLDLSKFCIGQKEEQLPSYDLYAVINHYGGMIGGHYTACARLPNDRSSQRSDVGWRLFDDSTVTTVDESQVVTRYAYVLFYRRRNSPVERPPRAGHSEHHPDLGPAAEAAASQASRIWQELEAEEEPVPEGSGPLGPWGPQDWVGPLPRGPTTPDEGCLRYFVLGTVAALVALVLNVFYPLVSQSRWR
Summary of the method: (§1)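 HEK293T lysate (495 µg per sample, in Tris/CHAPS/IGEPAL buffer with protease inhibitors) was exposed in triplicate for 3 h to fragment at 200 µM or to vehicle, then to Biotin-Ahx-Ub-VS at 0.5 µM final for 1 h. Labelled DUBs were enriched on NeutrAvidin, digested with LysC and trypsin, and analysed by diaPASEF LC-MS/MS. Spectronaut label-free quantities were normalised to the global median, and values are average log2 ratios of fragment over vehicle from an unpaired t-test. Only proteins with ≥2 unique peptides were used.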

[2] = target: USP24 (UniProt Q9UPU5)
Chain of USP24 (Q9UPU5 whole entry): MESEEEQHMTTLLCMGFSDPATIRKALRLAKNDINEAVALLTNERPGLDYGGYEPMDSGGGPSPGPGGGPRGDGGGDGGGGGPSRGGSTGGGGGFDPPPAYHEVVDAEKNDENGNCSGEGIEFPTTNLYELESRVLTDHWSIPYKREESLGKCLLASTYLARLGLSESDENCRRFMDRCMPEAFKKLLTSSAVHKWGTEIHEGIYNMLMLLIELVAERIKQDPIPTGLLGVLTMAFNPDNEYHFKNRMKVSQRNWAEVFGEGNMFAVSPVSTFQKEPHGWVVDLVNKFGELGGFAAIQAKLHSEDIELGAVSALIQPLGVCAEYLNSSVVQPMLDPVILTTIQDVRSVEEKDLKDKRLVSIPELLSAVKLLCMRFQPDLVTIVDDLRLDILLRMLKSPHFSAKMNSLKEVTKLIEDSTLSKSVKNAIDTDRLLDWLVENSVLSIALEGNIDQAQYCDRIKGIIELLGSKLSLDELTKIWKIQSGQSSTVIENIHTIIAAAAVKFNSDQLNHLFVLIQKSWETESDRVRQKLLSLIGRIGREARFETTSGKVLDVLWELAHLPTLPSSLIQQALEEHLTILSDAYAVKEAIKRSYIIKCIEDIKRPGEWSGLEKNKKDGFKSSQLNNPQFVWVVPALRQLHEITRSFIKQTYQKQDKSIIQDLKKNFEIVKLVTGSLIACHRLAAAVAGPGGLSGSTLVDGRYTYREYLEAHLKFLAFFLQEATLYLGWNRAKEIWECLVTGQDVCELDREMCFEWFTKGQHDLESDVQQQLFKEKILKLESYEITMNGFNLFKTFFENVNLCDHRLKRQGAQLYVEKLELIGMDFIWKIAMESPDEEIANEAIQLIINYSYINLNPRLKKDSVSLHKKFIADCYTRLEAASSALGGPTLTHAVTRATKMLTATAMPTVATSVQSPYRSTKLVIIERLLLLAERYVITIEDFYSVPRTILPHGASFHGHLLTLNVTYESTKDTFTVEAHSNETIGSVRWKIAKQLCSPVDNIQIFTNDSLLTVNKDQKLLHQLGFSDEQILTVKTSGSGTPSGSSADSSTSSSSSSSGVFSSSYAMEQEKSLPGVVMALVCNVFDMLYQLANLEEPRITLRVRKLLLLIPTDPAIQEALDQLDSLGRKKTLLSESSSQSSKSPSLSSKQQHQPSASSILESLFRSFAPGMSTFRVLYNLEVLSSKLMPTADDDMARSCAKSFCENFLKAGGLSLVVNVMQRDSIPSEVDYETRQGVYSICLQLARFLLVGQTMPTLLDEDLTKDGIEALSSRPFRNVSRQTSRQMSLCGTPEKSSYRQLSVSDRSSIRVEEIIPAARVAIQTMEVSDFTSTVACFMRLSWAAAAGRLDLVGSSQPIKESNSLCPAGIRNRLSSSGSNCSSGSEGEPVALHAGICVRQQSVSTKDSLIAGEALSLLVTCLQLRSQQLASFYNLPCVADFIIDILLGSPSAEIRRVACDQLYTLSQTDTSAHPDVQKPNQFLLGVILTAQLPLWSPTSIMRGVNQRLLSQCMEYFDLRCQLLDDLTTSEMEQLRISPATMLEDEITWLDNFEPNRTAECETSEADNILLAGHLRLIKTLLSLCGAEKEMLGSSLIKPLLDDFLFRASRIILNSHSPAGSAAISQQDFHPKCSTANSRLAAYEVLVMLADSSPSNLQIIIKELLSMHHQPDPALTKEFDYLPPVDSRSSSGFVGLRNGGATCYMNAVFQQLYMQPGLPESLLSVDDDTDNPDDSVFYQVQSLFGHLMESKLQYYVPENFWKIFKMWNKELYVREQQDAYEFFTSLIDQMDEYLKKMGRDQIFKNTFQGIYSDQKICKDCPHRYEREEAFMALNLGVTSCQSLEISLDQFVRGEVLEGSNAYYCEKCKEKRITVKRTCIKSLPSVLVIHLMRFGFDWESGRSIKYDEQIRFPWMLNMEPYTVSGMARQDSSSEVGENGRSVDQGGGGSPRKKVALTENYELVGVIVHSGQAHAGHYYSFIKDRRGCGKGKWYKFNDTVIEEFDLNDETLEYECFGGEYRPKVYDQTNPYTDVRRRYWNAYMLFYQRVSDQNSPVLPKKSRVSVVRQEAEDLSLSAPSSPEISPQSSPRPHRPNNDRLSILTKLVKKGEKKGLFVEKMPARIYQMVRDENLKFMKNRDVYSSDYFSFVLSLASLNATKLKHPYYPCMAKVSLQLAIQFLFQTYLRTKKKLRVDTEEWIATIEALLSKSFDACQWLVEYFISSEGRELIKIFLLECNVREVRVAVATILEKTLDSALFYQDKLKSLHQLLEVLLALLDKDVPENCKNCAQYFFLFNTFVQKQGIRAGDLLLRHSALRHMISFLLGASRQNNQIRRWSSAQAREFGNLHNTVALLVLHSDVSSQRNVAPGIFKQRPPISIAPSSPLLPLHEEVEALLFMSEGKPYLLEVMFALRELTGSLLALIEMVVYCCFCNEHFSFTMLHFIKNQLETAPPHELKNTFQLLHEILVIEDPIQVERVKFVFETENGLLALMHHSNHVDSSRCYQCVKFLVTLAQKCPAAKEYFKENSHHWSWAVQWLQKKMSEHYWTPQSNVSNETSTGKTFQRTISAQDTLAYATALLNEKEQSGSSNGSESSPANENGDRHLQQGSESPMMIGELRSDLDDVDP
Summary of the method: as §1

[3] = target: T2, USP25 (UniProt Q9UHP3)
T2 sequence (whole entry): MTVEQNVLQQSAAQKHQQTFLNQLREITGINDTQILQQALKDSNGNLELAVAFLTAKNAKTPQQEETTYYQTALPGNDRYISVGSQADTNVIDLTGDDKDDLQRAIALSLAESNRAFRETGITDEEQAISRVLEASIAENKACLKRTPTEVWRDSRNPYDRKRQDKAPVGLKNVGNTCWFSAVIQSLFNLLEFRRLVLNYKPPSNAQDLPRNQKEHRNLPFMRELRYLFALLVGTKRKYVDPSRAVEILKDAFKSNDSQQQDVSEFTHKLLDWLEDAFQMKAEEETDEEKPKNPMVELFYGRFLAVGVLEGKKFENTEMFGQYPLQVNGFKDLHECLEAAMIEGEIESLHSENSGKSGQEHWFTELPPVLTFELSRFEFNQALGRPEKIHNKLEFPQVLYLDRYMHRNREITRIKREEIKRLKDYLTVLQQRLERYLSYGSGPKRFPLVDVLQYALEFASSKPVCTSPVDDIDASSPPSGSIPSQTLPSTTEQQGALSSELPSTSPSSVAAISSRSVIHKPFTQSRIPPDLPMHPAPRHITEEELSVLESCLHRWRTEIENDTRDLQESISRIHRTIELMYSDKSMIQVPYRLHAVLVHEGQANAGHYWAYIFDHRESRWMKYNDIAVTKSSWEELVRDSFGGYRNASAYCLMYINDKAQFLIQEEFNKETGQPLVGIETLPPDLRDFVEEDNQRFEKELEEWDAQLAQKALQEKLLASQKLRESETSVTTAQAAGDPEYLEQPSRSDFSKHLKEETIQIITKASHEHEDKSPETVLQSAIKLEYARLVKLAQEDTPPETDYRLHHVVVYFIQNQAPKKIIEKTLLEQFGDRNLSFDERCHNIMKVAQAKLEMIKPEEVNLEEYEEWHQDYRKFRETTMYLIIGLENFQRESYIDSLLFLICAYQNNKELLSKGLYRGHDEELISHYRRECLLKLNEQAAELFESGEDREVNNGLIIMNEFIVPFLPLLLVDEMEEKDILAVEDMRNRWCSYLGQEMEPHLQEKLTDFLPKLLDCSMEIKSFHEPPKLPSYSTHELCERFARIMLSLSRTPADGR
Summary of the method: as §1

[4] = target: T3, USP28 (UniProt Q96RU2)
T3 sequence (whole entry): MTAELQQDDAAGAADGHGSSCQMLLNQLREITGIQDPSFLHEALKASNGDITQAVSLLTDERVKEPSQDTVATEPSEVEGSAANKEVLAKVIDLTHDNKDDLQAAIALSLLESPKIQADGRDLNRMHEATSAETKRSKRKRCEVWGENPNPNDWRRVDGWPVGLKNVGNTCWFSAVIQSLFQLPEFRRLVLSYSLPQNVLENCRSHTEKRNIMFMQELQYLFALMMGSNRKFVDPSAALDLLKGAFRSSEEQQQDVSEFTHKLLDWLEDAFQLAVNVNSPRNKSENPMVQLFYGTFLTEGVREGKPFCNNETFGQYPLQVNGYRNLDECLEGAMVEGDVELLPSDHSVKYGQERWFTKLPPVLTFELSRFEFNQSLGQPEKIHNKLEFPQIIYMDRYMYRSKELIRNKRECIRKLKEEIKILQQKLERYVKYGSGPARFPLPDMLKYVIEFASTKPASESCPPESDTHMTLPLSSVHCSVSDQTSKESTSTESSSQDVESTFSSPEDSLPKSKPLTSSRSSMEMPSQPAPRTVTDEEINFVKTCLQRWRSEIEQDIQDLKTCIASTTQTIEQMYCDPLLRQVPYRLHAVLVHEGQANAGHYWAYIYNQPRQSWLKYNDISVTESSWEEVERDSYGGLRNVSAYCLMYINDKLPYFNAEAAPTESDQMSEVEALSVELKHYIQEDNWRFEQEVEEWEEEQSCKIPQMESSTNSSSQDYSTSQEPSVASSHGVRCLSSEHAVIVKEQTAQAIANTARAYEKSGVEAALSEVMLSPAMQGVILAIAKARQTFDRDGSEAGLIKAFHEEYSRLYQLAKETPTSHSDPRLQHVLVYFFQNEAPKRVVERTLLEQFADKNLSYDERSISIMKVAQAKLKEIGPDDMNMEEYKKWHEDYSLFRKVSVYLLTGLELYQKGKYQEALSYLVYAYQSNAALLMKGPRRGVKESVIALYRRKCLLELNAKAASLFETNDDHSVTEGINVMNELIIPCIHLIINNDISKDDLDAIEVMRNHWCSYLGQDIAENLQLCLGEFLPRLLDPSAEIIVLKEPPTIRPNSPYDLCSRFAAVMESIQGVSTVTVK
Summary of the method: as §1

Measured: log2 ratio of Biotin-Ahx-Ub-VS probe labelling

O=C(CCl)N1CCOCCC1c1ccccc1 (centres undefined)
inactive: [1] -0.132 | [2] -0.633 | [3] 0.0233 | [4] -0.12
